Binding signal data for one sequence are collected here from patent US20030180744, “High affinity oligonucleotide ligands to growth factors” (GILEAD SCIENCES, INC., published 2003).

Test in all cases: filter; Kd target / Kd hKGF
In one test the target is bFGF (Homo sapiens, UniProt P09038 P09038:143-288). The note with it: tags: R&D Systems; pseudoknot; ssRNA; 2'-F pyrimidines.
Another test deals with aFGF (Homo sapiens, UniProt P05230 P05230:16-155). The note with it: tags: R&D Systems; pseudoknot; ssRNA; 2'-F pyrimidines.
The target in a further test is T1, KGF (rat) (Rattus norvegicus, UniProt Q02195 Q02195:32-194).
T1 sequence: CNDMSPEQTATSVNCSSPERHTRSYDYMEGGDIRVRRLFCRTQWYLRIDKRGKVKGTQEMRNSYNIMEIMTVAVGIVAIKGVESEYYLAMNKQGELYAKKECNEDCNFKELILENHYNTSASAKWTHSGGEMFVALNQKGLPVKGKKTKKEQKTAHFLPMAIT
The note with it: tags: QED Advanced Research Technologies; pseudoknot; ssRNA; 2'-F pyrimidines.

Chain of bFGF (P09038 143-288, one chain of several): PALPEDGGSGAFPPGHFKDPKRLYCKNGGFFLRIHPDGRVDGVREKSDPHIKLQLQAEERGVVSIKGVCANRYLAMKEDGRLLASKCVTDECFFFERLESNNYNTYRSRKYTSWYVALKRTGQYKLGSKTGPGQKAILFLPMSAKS
Chain of aFGF (P05230 16-155, one chain of several): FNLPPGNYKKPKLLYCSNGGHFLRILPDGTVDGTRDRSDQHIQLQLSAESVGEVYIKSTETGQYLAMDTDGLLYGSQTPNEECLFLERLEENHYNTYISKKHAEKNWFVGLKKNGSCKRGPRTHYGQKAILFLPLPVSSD

Consider “GGGAGGACGAUGCGGUGGUCUCCCAAUUCUAAACUUUCUCCAUCGUAUCUGGGCCAGACGACUCGCCCGA”, for which the binding signal with bFGF stood at 1070; with aFGF it was 38600; with KGF (rat), 1250.
